Test results published in PubChem BioAssay (NCATS).
Records with an inconclusive call do not appear. Unmarked numbers belong to inactive results. Active and inactive are the calls of the source. Calls come from the whole dose curve; as a rule, active = well fitted curve in the direction sought with a large enough effect; inconclusive = small, poorly fitted or top-dose-only effect, or another doubt; inactive = no such curve, though single readings can be large; an effect the other way counts as inactive or inconclusive.

Columns and labels:
[1] = Viability qHTS for spleen associated tyrosine kinase inhibitor (SYKi) naive MV4-11 cells (AID 1963823); note: nearly all actives have a fitted effect of over 40% in size; note: potency is the fitted concentration of half-maximal effect
Outline: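 Read-out: CellTiter-Glo luminescence. Exposure: 72 hr, 37 C, 5% CO2, 95% humidity. Cells: MV4-11 without SYK inhibitor history, 500/well, qHTS format.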

[2] = Cellular viability qHTS for adrenocortical cancer (ACC) cell line SW-13 (AID 1963989); details: SW-13 ACC cells viability, CellTiter-Glo, 48 h; activity (max response): hits give low values; note: nearly all actives have a fitted effect of over 65% in size; note: potency is the fitted concentration of half-maximal effect;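 for activity (max response): cells grown in serum-free medium with ITS supplement; % is set by controls: 0 for no effect and ±100 for the full control effect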
Outline: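 48 h treatment, SW-13 in ITS/DMEM serum-free; doses up to 46 uM; readout CellTiter-Glo luminescence; curve fit four-parameter logistic.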

[3] = Cellular viability qHTS for adrenocortical cancer (ACC) cell line NCI-H295R (AID 1963990);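 note: 0% = DMSO only wells and -100% = full killing with cytotoxic reference compound; nearly all actives have a fitted effect of over 60% in size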
Outline: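 Compound titrations (up to 46 uM final) are applied to NCI-H295R cultures for 48 h at 37C. Viable cell number is estimated by CellTiter-Glo signal, normalised to DMSO and doxorubicin controls.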

[4] = Quantitative highthroughput screen to assess conditional lethalithy of SEM cells grown in RPMI1640 with dialyzed fetal bovine serum (RPMI+ds) (AID 1963884); note: potency is the fitted concentration of half-maximal effect; nearly all actives have a fitted effect of over 35% in size
Outline: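 Each medium arm—HPLM with 10% dialyzed FBS, or RPMI1640 with 5 mM glucose and 10% untreated or dialyzed FBS—was screened against an 11-point, 3-fold compound titration for 48 h at 37 °C, with CellTiter-Glo luminescence as endpoint.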

Question: For O=C1OCCN1/N=C/c1ccc([N+](=O)[O-])o1, which Potency [1] is on record?
Answer: Its Potency is “inactive”.

Question: What about the activity (max response) [2] of the same molecule?
Answer: Its activity (max response) is -0.921%.

Question: With CCCCCOc1ccccc1/C(=C\SC)n1ccnc1 as the molecule, how does the Potency [1] read?
Answer: The Potency was 11.9 µM (active).

Question: What about the Potency [2] of the same molecule?
Answer: The Potency was 23.1 µM (active).

Question: For CC[C@@H](C)Nc1cc(C(=O)NC2CC3CCC(C2)N3c2ccc(C(=O)C3CC3)cn2)c(C)cc1C(N)=O (stereo partly specified), which Potency [1] is on record?
Answer: The Potency was 0.0417 µM (active).

Question: What about the Potency [2] of the same molecule?
Answer: Its Potency is 0.355 µM (active).

Question: For CCN(CC)C(=O)N1CCN(C)CC1, which Potency [1] is on record?
Answer: The Potency was “inactive”.

Question: And the activity (max response) [2]?
Answer: The activity (max response) was -0.284%.

Question: For Cc1cc2nc3c(=O)[nH]c(=O)nc-3n(C[C@H](O)[C@H](O)[C@H](O)CO)c2cc1C, which Potency [1] is on record?
Answer: The Potency was “inactive”.

Question: What about the activity (max response) [2] of the same molecule?
Answer: Its activity (max response) is 8.72%.

Question: What does the source list for CC(C)(CO)[C@@H](O)C(=O)NCCCO?
Answer: Potency [1]: inactive; activity (max response) [2]: 15.4%; Potency [3]: inactive

Question: What does the source list for NC(=O)c1ccc2[nH]ccc2c1?
Answer: Potency [1]: inactive; Potency [4]: 18.7 µM (active); activity (max response) [2]: -8.13%; Potency [3]: inactive

Question: Which results are given for Cc1oc(-c2ccccc2)nc1CCC(=O)c1ccc(CC2SC(=O)NC2=O)cc1 (stereo unspecified)?
Answer: Potency [1]: inactive; activity (max response) [2]: -12.1%

Question: For COc1cc(C(=S)N2CCOCC2)ccc1O, which Potency [1] is on record?
Answer: Its Potency is “inactive”.

Question: What about the activity (max response) [2] of the same molecule?
Answer: Its activity (max response) is -19.3%.
